Assay results published in PubChem BioAssay (NCATS).
Where “and” joins values, the source holds several entries; their conditions need not be identical. Identical values can stand only once. Inconclusive results are not listed. Calls of active or inactive are those of the source. Unless noted, calls follow the shape of the dose curve; as a rule, active = well fitted curve in the direction sought with a large enough effect; inconclusive = small, poorly fitted or top-dose-only effect, or another doubt; inactive = no such curve, though single readings can be large; an effect the other way counts as inactive or inconclusive.

Legend:
[1] = Cell Viability - HepG2 (AID 433; calls by dose curve;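 also: potency is read from the fitted curve at half-maximal effect; potency for ATP loss meaning cytotoxicity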); conditions: qHTS
Method in brief: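 Read-out is luciferase-based quantitation of cellular ATP as a measure of viable HepG2 cells after 40 h treatment at 37 °C. Signal decrease is scaled between DMSO-only and 100 uM tamoxifen controls, with AC50 fitted by the Hill equation.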

[2] = Cell Viability - MRC5 (AID 434; calls by dose curve;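 also: potency is read from the fitted curve at half-maximal effect; potency reflects cytotoxicity seen as loss of intracellular ATP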); conditions: MRC5 lung fibroblast viability, qHTS
Method in brief: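 qHTS cytotoxicity in human lung fibroblast MRC5 cells; 40 hr treatment, 37 °C; cellular ATP by luciferase luminescence; DMSO = 0%, 100 uM tamoxifen = 100% inhibition; Hill-fit AC50.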

[3] = molecular target: Mitogen-activated protein kinase 10 (Mus musculus) (UniProt Q61831); test: JNK3 AlphaScreen Assay (AID 530; active = well fitted curve in either direction with a large enough effect, not every such curve was filed as active;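 also: kinase came from lysate of stimulated human HepG2 cells; signal reports phosphorylation of biotinylated GST-cJun 1-79 at Ser73 with 10 µM ATP; % is scaled to controls: 0 for no effect and ±100 for the full control effect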); conditions: JNK3 lysate, c-Jun phosphorylation; series mostly up to 57.1 µM
Method in brief: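 Compound titrations were preincubated 15 minutes at room temperature with substrate, antibody and pre-activated JNK3-containing HepG2 lysate. Reactions were started with 10 uM ATP and stopped with EDTA-containing bead buffer for AlphaScreen detection.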

[4] = Cell Viability - NIH 3T3 (AID 541); conditions: NIH 3T3 cell viability, qHTS; activity change, negative = cytotoxicity: at 92.2 µM (top of the series);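 also: plate controls were DMSO alone for no effect and tamoxifen positive control for full effect; nearly all actives have a fitted effect of over 25% in size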
Method in brief: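 Luminescent ATP signal (CellTiter-Glo) served as the viability read-out after NIH 3T3 cells were exposed to compounds over a concentration range for 40 hr at 37 °C. Hill-equation modelling of concentration-response data gave AC50.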

[5] = Cell Viability - HUV-EC-C (AID 542); conditions: HUV-EC-C endothelial cell viability, qHTS; series mostly up to 92.2 µM; also: % is scaled to controls: 0 for no effect and ±100 for the full control effect; nearly all actives have a fitted effect of over 35% in size
Method in brief: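 qHTS cytotoxicity: HUV-EC-C, 1000 cells/well, 5 hr settle, compound 40 hr 37 °C, CellTiter-Glo, luminescence. AC50 via Hill equation.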

[6] = Cell Viability - SH-SY5Y (AID 544); conditions: SH-SY5Y neuroblastoma cell viability; viability change, negative = cytotoxic: at 92.2 µM (top of the series); also: nearly all actives have a fitted effect of over 55% in size
Method in brief: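 Luminescent ATP read-out (CellTiter-Glo) measures loss of viable SH-SY5Y neuroblastoma cells after 40 hr compound exposure at 37 °C. AC50 values derive from standard Hill modelling of qHTS concentration-response data.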

[7] = Cell Viability - Renal Proximal Tubule (AID 545); conditions: renal proximal tubule cells viability; at 91.7 µM (top of the series), primary cells of rat origin unless noted; also: nearly all actives have a fitted effect of over 40% in size
Method in brief: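 Luminescent ATP signal (CellTiter-Glo) served as the viability read-out after 40 hr compound exposure of freshly isolated rat proximal tubule cells at 37 °C. Concentration-dependent ATP loss was fitted with the Hill equation to give AC50.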

[8] = Cell Viability - Mesenchymal (AID 546); conditions: mesenchymal cells viability, qHTS; series mostly up to 91.7 µM;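 also: cells exposed to compound for 40 hours before reading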
Method in brief: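 AC50 values reflect the drop in intracellular ATP in a human kidney mesenchymal line derived from normal glomeruli. Treatment lasts 40 hr at 37 °C in complete medium, and the signal comes from CellTiter-Glo luminescence.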

[9] = Cellular Toxicity (caspase-3) Jurkat (AID 655); conditions: Jurkat caspase-3 activation, luminescence, DMSO = 0%, tamoxifen = 100%; at 92.2 µM (top of the series);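 also: cells exposed to compound for 16 h at 37 °C before reading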
Method in brief: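 5000 Jurkat cells/well; compound 16 hr, 37 °C; Caspase-Glo 3/7 added, 20 min RT; luminescence read. Norm: DMSO = 0%, tamoxifen 100 uM = 100%. AC50, Hill model.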

[10] = Cellular Toxicity (caspase-3) HUV-EC-C (AID 656); conditions: HUV-EC-C cells, caspase-3 activation (apoptosis), vehicle = 0, 100 µM tamoxifen = 100%; series mostly up to 92.2 µM
Method in brief: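 qHTS; HUV-EC-C, 1000 cells/well; 5 hr settle, 16 hr cmpd, 37°C; Caspase-Glo 3/7, 20 min RT; luminescence. Norm: DMSO = 0%, tamoxifen 100 uM = 100%. Hill-fit AC50.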

[11] = Cellular Toxicity (caspase-3) SHSY5Y (AID 657); conditions: SH-SY5Y caspase-3 activation, DMSO zero, 10 µM staurosporine = 100%; series mostly up to 91.7 µM;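 also: cells exposed to compound for 16 hours at 37 °C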
Method in brief: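 qHTS, SH-SY5Y, 1500 cells/well, 5 h pre-incubation 37 °C; compound 16 h 37 °C; Caspase-Glo 3/7 1 h RT; luminescence. Norm.: DMSO = 0, 10 uM staurosporine = 100%. Hill fit → AC50.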

[12] = Cellular Toxicity (caspase-3) BJ (AID 658); conditions: BJ fibroblasts, luminescence, normalized: DMSO 0%, staurosporine 100%; series mostly up to 91.7 µM
Method in brief: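 Readout: Caspase-Glo 3/7 luminescence increase in BJ cells after 16 hr treatment at 37 °C. Staurosporine and tamoxifen served as positive controls; AC50 values came from Hill modelling of data normalized to DMSO and 10 uM staurosporine.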

[13] = Cellular Toxicity (caspase-3) MRC-5 (AID 659); conditions: MRC-5 cells, luminescence, normalized: DMSO 0%, 10 µM staurosporine 100%; series mostly up to 91.7 µM
Method in brief: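 Concentration-dependent caspase 3/7 activation is measured in human normal lung fibroblasts (MRC-5) following 16-hour treatment. AC50 values come from standard Hill-equation modeling of luminescence normalized to DMSO and 10 uM staurosporine.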

[14] = Cellular Toxicity (caspase-3) SK-N-SH (AID 661); conditions: SK-N-SH caspase-3 activation, qHTS, DMSO as zero, staurosporine as full; series mostly up to 91.7 µM
Method in brief: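 Human neuroblastoma SK-N-SH, 1500 cells/well, 5 hr pre-incubation, then compound 16 hr, 37 °C. Caspase-Glo 3/7 reagent, 1 hr RT, luminescence. Norm. to DMSO/10 uM staurosporine; Hill-fit AC50.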

[15] = Cellular Toxicity (caspase-3) H-4-II-E (AID 663); conditions: H-4-II-E rat hepatoma, scaled: DMSO 0%, 100 µM tamoxifen 100%; series mostly up to 92.2 µM;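 also: cells exposed to compound for 16 hr before readout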
Method in brief: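 Apoptosis induction is scored as increased luminescence from caspase 3/7 substrate cleavage in rat hepatoma H-4-II-E cells exposed to compound for 16 hr. Activity is scaled between DMSO and 100 uM tamoxifen.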

[16] = Cellular Toxicity (caspase-3) N2a (AID 665); conditions: N2a cells, luminescence, normalized: DMSO 0%, 10 µM staurosporine 100%; at 92.2 µM (top of the series);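 also: compound exposure lasted 16 h at 37 °C before readout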
Method in brief: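 N2a cells, 1500/well, 5 h settle at 37 °C; cpd 16 h, 37 °C; Caspase-Glo 3/7, 1 h RT; luminescence. Norm: DMSO = 0, 10 uM staurosporine = 100%. AC50, Hill fit.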

[17] = molecular target: Cytochrome P450 3A4 (Homo sapiens) (UniProt P08684); test: qHTS Assay for Inhibitors and Substrates of Cytochrome P450 3A4 (AID 884); conditions: recombinant CYP3A4, Luciferin-PPXE luminescence; series mostly up to 57.1 µM; also: % is scaled to controls: 0 for no effect and ±100 for the full control effect; nearly all actives have a fitted effect of over 50% in size
Cytochrome P450 3A4 (Homo sapiens), sequence (P08684 whole entry, looked up): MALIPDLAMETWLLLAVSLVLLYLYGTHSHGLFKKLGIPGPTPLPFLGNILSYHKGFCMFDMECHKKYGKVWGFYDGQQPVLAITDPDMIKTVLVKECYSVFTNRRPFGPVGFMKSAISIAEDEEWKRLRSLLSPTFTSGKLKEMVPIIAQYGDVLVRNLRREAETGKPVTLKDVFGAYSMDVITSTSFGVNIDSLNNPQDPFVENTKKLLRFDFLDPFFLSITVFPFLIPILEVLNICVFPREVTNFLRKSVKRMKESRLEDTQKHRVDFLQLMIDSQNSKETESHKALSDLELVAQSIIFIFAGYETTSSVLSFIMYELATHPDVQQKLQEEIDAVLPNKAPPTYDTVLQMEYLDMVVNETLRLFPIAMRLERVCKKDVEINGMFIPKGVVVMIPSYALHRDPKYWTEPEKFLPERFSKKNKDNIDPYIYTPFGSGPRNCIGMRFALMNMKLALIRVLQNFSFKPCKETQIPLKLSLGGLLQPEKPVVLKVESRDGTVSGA
Method in brief: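 20 nM human CYP3A4 with 25 uM Luciferin-PPXE (at KM) in 200 mM KPO4, preincubated 10 min with compound; NADPH regeneration started a 60 min RT reaction. Luciferin detected by luminescence, normalized to 57 uM ketoconazole as full inhibition.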

[18] = qHTS Assay for Identification of Small Molecule Inducers of Hypoxia Response (AID 2120; active = well fitted curve in the direction sought with a large enough effect in the signal ratio, with a control signal flat, not every such curve was filed as active; the % refers to the signal ratio; also: 0% is about no effect); conditions: hypoxia response reporter cells, beta-lactamase ratio readout; series mostly up to 104 µM
Method in brief: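 ME-180 HRE-bla cells plated in Opti-MEM/0.5% dialyzed FBS, rested 4-5 h, then dosed with compound titrations by pin tool. After 17 h at 37 degrees C, CCF4 dye loaded 2.5 h at RT; 460/530 nm ratio gave %Activity and AC50.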

[19] = qHTS assay for small molecule agonists of the antioxidant response element (ARE) signaling pathway measured by Nrf2-dependant transcriptional activity - cell viability counter screen (AID 720653; active = well fitted curve in the direction sought with a large enough effect in the repeat runs; an effect the other way counts as inactive or inconclusive; also: % is scaled to controls: 0 for no effect and ±100 for the full control effect); conditions: ARE-bla HepG2 viability, CellTiter-Glo ATP luminescence, 16 h; active compounds read low
Method in brief: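 Cytotoxicity counter screen: intracellular ATP quantified by CellTiter-Glo luminescence in the same ARE-bla HepG2 plates, after 16 h compound exposure and a 2 h beta-lactamase substrate step.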

[20] = qHTS assay for cell viability of HEK293 cells (AID 743288); conditions: ATP luminescence (CellTiter-Glo), 18 h; max response: active compounds read low; also: % is scaled to controls: 0 for no effect and ±100 for the full control effect; nearly all actives have a fitted effect of over 50% in size
Method in brief: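 HEK293 parental, 2,000 cells/well; ≥5 h pre-incubation 37 C; pintool compound addition; 18 h, 37 C; CellTiter-Glo 30 min RT; luminescence read.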

C=CC(=C)C
inactive: Potency [1] > 92 µM | Potency [2] > 92 µM | outcome [3] | activity change, negative = cytotoxicity [4] -9.16% | Potency [5] | Potency [6] | activity change, negative = cytotoxicity [7] 5.45% | outcome [8] | caspase-3 activation [9] 0.843% | outcome [10] | outcome [11] | outcome [12] | outcome [13] | outcome [14] | outcome [15] | caspase-3 activation [16] -1.13% | Potency [17] | outcome [18] | max response [19] -2.67% | max response [20] 2.66%

CCOc1ccc(N)cc1
inactive: Potency [1] > 92 µM | Potency [2] > 92 µM | outcome [3] | activity change, negative = cytotoxicity [4] -11.8% | Potency [5] | Potency [6] | activity change, negative = cytotoxicity [7] -1.23% | outcome [8] | caspase-3 activation [9] -0.901% | outcome [10] | outcome [11] | outcome [12] | outcome [13] | outcome [14] | outcome [15] | caspase-3 activation [16] 6.79% | Potency [17] | outcome [18] | max response [19] 1.12% | max response [20] 7.24%

CC(C)(C)OOC(C)(C)C
inactive: Potency [1] > 92 µM | Potency [2] > 92 µM | outcome [3] | activity change, negative = cytotoxicity [4] -23.7% | Potency [5] | Potency [6] | activity change, negative = cytotoxicity [7] -8.32% | outcome [8] | caspase-3 activation [9] 0.243% | outcome [10] | outcome [11] | outcome [12] | outcome [13] | outcome [14] | outcome [15] | caspase-3 activation [16] 0.408% | Potency [17] | outcome [18] | max response [19] -1.66% | max response [20] 1.9%

C=CC(C)=O
inactive: Potency [1] > 92 µM | Potency [2] > 92 µM | outcome [3] | activity change, negative = cytotoxicity [4] -2.38% | Potency [5] | Potency [6] | activity change, negative = cytotoxicity [7] 14% | outcome [8] | caspase-3 activation [9] -0.622% | outcome [10] | outcome [11] | outcome [12] | outcome [13] | outcome [14] | outcome [15] | caspase-3 activation [16] 0.266% | Potency [17] | outcome [18] | max response [19] 0.624% | max response [20] 0.318%

C=CCOC(=O)c1ccccc1N
inactive: Potency [1] > 92 µM | Potency [2] > 92 µM | outcome [3] | activity change, negative = cytotoxicity [4] -10.8% | Potency [5] | Potency [6] | activity change, negative = cytotoxicity [7] -5.75% [at 91.7 µM] | outcome [8] | caspase-3 activation [9] 0.746% | outcome [10] | outcome [11] | outcome [12] | outcome [13] | outcome [14] | outcome [15] | caspase-3 activation [16] -3.47% | Potency [17] | outcome [18] | max response [19] 4.08% | max response [20] 8.68%

c1ccc2c(c1)CCCC2
inactive: Potency [1] > 92 µM | Potency [2] > 92 µM | outcome [3] | activity change, negative = cytotoxicity [4] 9.7% | Potency [5] | Potency [6] | activity change, negative = cytotoxicity [7] -0.896% | outcome [8] | caspase-3 activation [9] -0.484% | outcome [10] | outcome [11] | outcome [12] | outcome [13] | outcome [14] | outcome [15] | caspase-3 activation [16] 1.3% | Potency [17] | outcome [18] | max response [19] -5.84% | max response [20] -7.83%

Nc1c(Cl)c(Cl)nc(C(=O)O)c1Cl
inactive: Potency [1] > 92 µM | Potency [2] > 92 µM | activity change, negative = cytotoxicity [4] -10.1% | Potency [5] | Potency [6] | activity change, negative = cytotoxicity [7] -10.2% | outcome [8] | caspase-3 activation [9] 0.643% | outcome [10] | outcome [11] | outcome [12] | outcome [13] | outcome [14] | outcome [15] | caspase-3 activation [16] -2.12% | Potency [17] | outcome [18] | max response [19] 5.28% and -6.28% and -12.8% | max response [20] -0.605% and -10.4% and -8.99%

Nc1ccccc1Cl
inactive: Potency [1] > 92 µM | Potency [2] > 92 µM | outcome [3] | activity change, negative = cytotoxicity [4] -1.33% | Potency [5] | Potency [6] | activity change, negative = cytotoxicity [7] 6.03% | outcome [8] | caspase-3 activation [9] -0.675% | outcome [10] | outcome [11] | outcome [12] | outcome [13] | outcome [14] | outcome [15] | caspase-3 activation [16] 1.48% | Potency [17] | outcome [18] | max response [19] 8.24% | max response [20] -8.45%

CC(C)(c1ccccc1)c1ccc(O)cc1
inactive: Potency [1] > 92 µM | Potency [2] > 92 µM | outcome [3] | activity change, negative = cytotoxicity [4] -17.8% | Potency [5] | Potency [6] | activity change, negative = cytotoxicity [7] -9.32% | outcome [8] | caspase-3 activation [9] 11.6% | outcome [10] | outcome [11] | outcome [12] | outcome [13] | outcome [14] | outcome [15] | caspase-3 activation [16] 1.43% | outcome [18] | max response [19] 9.52% and -12.4% | max response [20] -13.3% and 1.83%
